Shown are actives, neighbours in structure and some others; about 2.1% of the full set was active somewhere.
aSyn 5UTR inh: MLPCN primary screen, SNCA 5' untranslated region. alpha-synuclein 5'UTR reporter, inhibitor activity. 300,000 tested, 0.82% active. inhibition, % (tested at 7.5 µM); in the data active = inhibition above about 60%; inconclusive = no clear call, values can overlap the other calls;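 note: H4 neuroglioblastoma cells stably carrying SNCA 5'UTR luciferase fusion; 0% = DMSO wells and 100% = positive control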
IEC-6 cytotox: cytotoxicity in IEC-6 intestinal epithelial cells, primary screen, cytotoxicity control for KLF5 inhibitor project, cell-based, luminescence | IEC-6 cytotoxicity, luminescence viability | inhibition, % at 5 µM | 290,000 tested, 0.78% active | AID 1825, 2009; in the data active = inhibition above about 22%;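 note: 0% = plate median of test compound wells and 100% = cytotoxic reference compound wells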
APP 5UTR inh: inhibitors of APP translation via 5'UTR reporter, primary screen, APP 5'UTR luciferase, SH-SY5Y cells | inhibition, % at 2 µM | AID 1285, 2008 | 190,000 tested, 0.82% active | SH-SY5Y APP 5'UTR-luciferase reporter, luminescence;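 active = inhibition above a set limit, derived from the sample mean plus 3 SD, cut at about 45% in these data; inconclusive = one replicate passes the limit while the other fails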
BaF3 tox: parental Ba/F3 cell viability inhibition, counter-screen for JAK2V617F inhibitor project, murine pro-B, CellTiter-Glo luminescence | CellTiter-Glo ATP luminescence | inhibition, % at 5.6 µM | 220,000 tested, 1.1% active | AID 1486, 2009;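 active = inhibition above a per-campaign cutoff, the mean inhibition of all tested compounds plus 3 SD, cut at about 27% in these data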;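 note: 0% = DMSO wells and 100% = JAK Inhibitor I control wells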
KLF5 inh: KLF5 expression inhibitors, primary screen, DLD-1 cells, luminescence; DLD-1 KLF5 promoter-luciferase reporter; inhibition, % at 5 µM; 290,000 tested, 0.23% active; AID 1700, 2009;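 active = inhibition above a per-plate limit of that plate's mean compound inhibition plus 3 SD, cut at about 60% in these data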;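 note: 0% = DMSO wells and 100% = LY294002 at 200 µM; higher means less KLF5 promoter-driven luciferase light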
Ba/F3 V617F tox: reduced viability of JAK2V617F-dependent Ba/F3 cells, primary screen, JAK2V617F inhibitor project, cell-based, Ba/F3 EpoR-JAK2V617F, luminescence. ATP luminescence. inhibition, % at 5.6 µM. 220,000 tested, 1.1% active. AID 1446, 2008;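 active = inhibition above the campaign mean plus 3 SD over all tested compounds, cut at about 24% in these data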;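 note: cytokine-independent growth of Ba/F3 cells driven by EpoR plus mutant JAK2; 0% = DMSO-treated cells and 100% = JAK inhibitor I control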
Active calls of the source: *; ? = inconclusive; nt = no result given.

SMILES | aSyn 5UTR inh | IEC-6 cytotox | APP 5UTR inh | BaF3 tox | KLF5 inh | Ba/F3 V617F tox
O=C1c2cccc3c([N+](=O)[O-])ccc(c23)C(=O)N1c1nccs1 | 20 | 8 | 81* | 32* | -16 | 39*
CCOc1ccc(NC2=CC(=O)CC(c3ccco3)C2)cc1 (stereo unspecified) | -9 | 1 | -16 | -3 | -21 | -2
Cc1cc(NC(=O)CSc2ccccc2)no1 | -43 | 0 | -9 | 6 | -16 | 1
CCCNC(=O)c1ccc2c(=O)c(O)c(-c3cccc(Br)c3)[nH]c2c1 | 84* | nt | nt | nt | nt | nt
Cc1ccc(-c2nc3cc(C)ccc3o2)cc1 | 73* | -4 | -175 | 2 | -134 | -4
Cc1cc[n+](-c2ccccc2)c2ccccc12 | -39 | 4 | -13 | 65* | -6 | 68*
CCC(=O)N1CCc2cc(S(=O)(=O)N3CCN(c4cc(C)ccc4C)CC3)ccc21 | 4 | 1 | nt | nt | -38 | nt
CCc1ccc(/C=C2\SC(=S)N(CCCC(=O)Nc3ccccn3)C2=O)cc1 | 73* | -4 | 51* | 4 | -8 | -1
CCOc1ccc(CCNC(=O)C2CCN(S(=O)(=O)N3CCCCC3)CC2)cc1OCC | 9 | -1 | 2 | 93* | -16 | -1
O=C(Nc1ccc(N2CCOCC2)cc1)c1cnsn1 | 106* | -2 | -24 | 6 | 16 | -2
COc1cc2c(O)c3c(c(-c4ccc5c(c4)OCO5)c2cc1OC)C(=O)OC3 | 108* | 11 | 8 | 22 | 21 | 12
CCN1C(=O)CC(NCc2ccc(S(N)(=O)=O)cc2)C1=O (stereo unspecified) | 12 | -1 | nt | 2 | 8 | -2
COc1cc(/C=C2/CC/C(=C/c3ccc(O)c(OC)c3)C2=O)ccc1O | -71 | -2 | nt | 0 | -13 | -4
Cc1ccc(C#N)c(SCc2nnc(-c3ccc(Cl)cc3)o2)n1 | 90* | -5 | -30 | 6 | -72 | -2
C[N+]1=C(/C=C/Nc2ccccc2Cl)C(C)(C)c2ccccc21 | -18 | 0 | 1 | 63* | -15 | 59*
Cc1ccc(OCCN2CCN(C(=O)CCC(=O)Nc3nnc(CC(C)C)s3)CC2)cc1 | -6 | -1 | nt | 3 | -5 | -3
CN(CC1CCOCC1)C(=O)CC1C(=O)NCCN1Cc1ccccc1F (stereo unspecified) | 0 | -3 | nt | nt | -30 | nt
CCOc1ccc(N(CC(=O)NCCSCc2ccc(Cl)cc2)S(C)(=O)=O)cc1 | 8 | -5 | nt | nt | -15 | nt
CC(=O)Cc1nnn(-c2cc(C)on2)n1 | -2 | 2 | nt | 3 | -6 | 2
COC(=O)c1ccccc1NC(=O)Cn1c(-c2nonc2N)nc2ccccc21 | 36 | 35* | 95* | 50* | -29 | 50*
COc1ccc(C)cc1N(CC(=O)NC1CCCC1)C(=O)Cn1nnc(-c2ccc(C)o2)n1 | 11 | 0 | nt | nt | -17 | nt
S=C(Nc1cccnc1)Nc1cccc2cnccc12 | 66* | 4 | -1 | 11 | -3 | 7
O=C(CC1C(=O)NCCN1Cc1ccccc1C(F)(F)F)NCCc1ccccn1 (stereo unspecified) | -15 | 8 | 14 | 80* | -13 | 1
Cc1nc(C(F)(F)F)c(C(=O)N/N=C(\N)c2ccccn2)s1 | 43 | 5 | 57* | 8 | 16 | 1
Cc1ccnc(NC(=O)c2sc3ccccc3c2Cl)c1 | 78* | 1 | -148 | 4 | -122 | -2
SMILES | aSyn 5UTR inh | IEC-6 cytotox | APP 5UTR inh | BaF3 tox | KLF5 inh | Ba/F3 V617F tox
COc1ccc(CC(=O)N/N=C/c2c(C)n(C)c3ccccc23)cc1OC | 39 | 14 | nt | 1 | 22 | 4
O=C(Nc1ccc(S(=O)(=O)NC2=NCCCCC2)cc1)c1ccccc1Cl | -14 | 0 | nt | 1 | 7 | 2
COc1ccc(/C=C/C(=O)Nc2ccccc2C(=O)O)cc1 | 83* | 3 | -152 | 8 | -41 | -1
CN(C)c1ccc(CC(=O)c2nc3ccccc3s2)cc1 | -125 | 1 | -92 | 4 | -25 | 0
COc1ccc(/C=N/NC(N)=S)cc1 | -4 | -2 | nt | -1 | 9 | 0
CC(=O)N1CCCN(Cc2cn(-c3ccc(C)cc3)nc2-c2cccc(C)c2)CC1 | -1 | 2 | -6 | 41* | -22 | 0
O=C(NNc1nc(-c2ccccc2)cs1)c1ccc(F)cc1 | 76* | -5 | -9 | 11 | 25 | 1
COc1cccc(-c2cc(=O)c3cc(NC(=O)c4ccccc4)ccc3[nH]2)c1 | 82* | 5 | 87* | 5 | -14 | -2
Cc1ccc2c(CN(C)Cc3cccc(F)c3)cc(=O)oc2c1 | -124 | 14 | nt | nt | -103 | nt
COc1ccc(-c2cnnc(N/N=C/c3ccc(-c4ccc([N+](=O)[O-])cc4)o3)n2)cc1 | nt | 0 | 90* | 5 | -28 | -1
CC(=O)Nc1ccc(OCC(O)CN2CCN(c3ccc(F)cc3)CC2)cc1 (stereo unspecified) | -13 | 4 | nt | nt | -19 | nt
CCCCCCCC[n+]1c(C)n(-c2ccccc2)c2ccc(NC(C)=O)cc21 | -10 | 9 | -9 | 74* | 7 | 87*
CC[C@@]1(O)C(=O)OCc2c1cc1n(c2=O)Cc2cc3c(CN(C)C)c(O)ccc3nc2-1 | 26 | nt | nt | nt | nt | nt
CCC(CO)Nc1ccc(-c2n[nH]c(=O)c3ccccc23)cc1[N+](=O)[O-] (stereo unspecified) | 25 | 8 | nt | nt | -34 | nt
CC(=C\c1ccccc1)/C=C1/SC(=S)N(CCCC(=O)O)C1=O | 67* | -4 | nt | nt | -17 | nt
COc1cccc(CNC(=O)CCNS(=O)(=O)c2ccc(C)cc2)c1 | 6 | nt | nt | nt | nt | nt
COc1ccc(OCC(=O)Nc2nccs2)cc1 | 16 | -7 | -104 | 8 | -63 | -3
CC(C)Cn1c(/C=N/Nc2nc3ccccc3[nH]2)nc2ccccc21 | -337 | -8 | 71* | 3 | -32 | 1
Cc1cc(NC(=O)CSc2nnc(-c3ccccc3)c(-c3ccccc3)n2)no1 | 39 | -4 | 63* | 3 | -3 | -2

Source: PubChem BioAssay (several laboratories)
